# Over roughly 25,000 sequences, “ln(normalized median fluorescence intensity)” has its median near 7.1; the highest 2% begin near 10. This is one part of a sample in which the highest values are shown more often than they occur.
# Test system: PfSIP2 AP2 domain 1 (GST-tagged)
# Assay: gcPBM binding intensity (ln(normalized median fluorescence intensity)); higher = stronger DNA binding
# In short: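 GST-tagged P. falciparum DNA-binding domains, expressed in E. coli (about 25 μg on average), were applied for 1 h to an Agilent 4 × 180k array of primer-extended double-stranded 36-bp intergenic genomic probes plus negative controls. The binding buffer was 1× PBS with 1% milk, 0.2 mg/ml BSA, 0.5% salmon testes DNA and 0.03% Triton X-100. Bound protein was detected with Alexa488 anti-GST antibody and scanned at 488 nm. Binding intensity is the highest Masliner-normalised natural-log median intensity across replicate spots of either probe orientation.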
row,Sequence,gcPBM binding intensity (ln)
1,TTTGTAGTTTGCACATGTACACATTTCAAAATAAAG [XGTACX_site7568],7.49
2,GTTACTGCATACATAACACACATATTCAAAACCCAT [CACACA_site5856],7.13
3,ATATATATTATATAGTGTACCTATGTATAATAATAT [XGTACX_site1683],7.16
4,AATTTGGTGTGTGTAAAAGTATGTGTCTATATTTAT [GTGCAC_negctrl_site166],7.11
5,TATACCAATGAATGAGTGCAAAGAAGATAAGGAAAA,8.58
6,TTGTTCTTATTTCATTTTTATATGATATTTCATTAT [CACACA_negctrl_site1619],7.17
7,TTTTTATGGACTATGGTGCATTATATATAAATGAAA [GTGCAC_site9557],10.6
8,AACTCATAGGAGTGTGCACACAAAAAATTAAAAAAA [CACACA_site8996],9.24
9,ATCATATGTATGGTGGTGCATTATGCATGAATTTTA [GTGCAC_site9798],10.2
10,ATTTATATATATGTATGTACGTATGTGTGTATATGT [XGTACX_site7587],7.73
11,ATAATGTAAAAGTAAACACACACATATATATATACA [CACACA_site8793],7.06
12,ATTTTCACCTGAACGGTGCATATTTAATTTTAGGTT,10.5
13,AAGGAAAAGTAAAGAAGTACTGTACCGCCAAAAAAA [XGTACX_site2607],6.98
14,ATAATATATACTATATGTACATATCTTTTCCTCTTT [XGTACX_site5553],7.1
15,ATATGAAAGGTGTACACACGCACACCCAAAAAAATA [CACACA_site2911],7.93
16,TACATATTGATATATACACACAAAAAAATAAATTCT [CACACA_site6198],7
17,TGGAGGTCAGTTCACAGTACCCAGAAAACTCTACGA [XGTACX_site2561],6.58
18,ATTAACTATCATAACACACACAGTAGACATATTTTT [CACACA_site1822],7.04
19,GTTAATATTTTTGGGGGTACTTAAAAAAAAAAAAAA [XGTACX_site1477],7.78
20,TTATAATATTAATGTGCACACAATTAAAATATTATA [CACACA_site2046],9.4
21,AATACGGCAAACATTAAAAAATATAATAACAATAAA [CACACA_negctrl_site868],6.96
22,TACGTTGTATATTTTTGTACATATTGAATTACAAAA [XGTACX_site5906],6.95
23,TAAATTGGTGCAAAGTGTACATATATATCTTTCCTA [XGTACX_site5458],11.4

row,Sequence,gcPBM binding intensity (ln)
1,TATATATAAATATATGTGCACTTTTTATATTTATAT,10.6
2,ATATATATATATATATGTACATAGAGAAGTATCTTT [XGTACX_site4737],9.91
3,GGAAAATTATCAATAGCATGCAAAATGTGAATATTA [TGCATGCA_site901],6.83
4,ATTTAAAAAAGAAAGGTGCATTTCAATAATGTAAAA [GTGCAC_site9585],11
5,AAGAAAATATATTCACATGAAGAATTAAAATAAAAC [TGCATGCA_negctrl_site119],7.14
6,TCATTTTATTATTCTACACACTTATCTATAATTATA [CACACA_site34],7.2
7,ACATTCAATCTACTGTGTACATATTAAACTTTGAAA [XGTACX_site2913],7.49
8,TTTCATATATATGAAACACACAAAGGAAAAAAAATT [CACACA_site4144],7.23
9,TATACAAGTATATAGGTGCATATATAAGTATATATT [GTGCAC_site9994],10.3
10,TATATTATCAAAATGGTGCAATAATTTCTATATTAT [GTGCAC_site9772],9.9
11,ATATATATATATTTCGTGCACTGATAATATTATTTT,10.2
12,GAAGTAGATGGAAAAGTGCACTGTAATGGTTATATT,10.3
13,AGGTTTTCTTAAATAGTGCATTATAACAAAAATAAA,9.66
14,TTCTATATTATATATGCATGTGTTATTCTTATTTTC [TGCATGCA_site92],7.15
15,ATATTTCATTTTTGTACACACAACGTTGGAGGGTTT [CACACA_site3043],7.18
16,CATTTTTCTATATGTGCATGTAAGATAAGAATAATT [TGCATGCA_site107],8.22
17,ATATGAAACATGAAGGTGCATAATGTGTATATTTAT,10.8
18,TAATAAGTACCTTTTGCATGTGGCACGCTTTTTTTT [TGCATGCA_site573],6.75
19,AAATATAATATACAAAGTACTTTTTCATCTTATATA [XGTACX_site8771],6.84
20,TCCTTATATTTGCACACACACACAAGAAAATGAAAA [CACACA_site6613],8.3
21,ATCTAATATATATTCTGTACGTAATTAAAACCACAA [XGTACX_site3152],7.54
22,TAGTTGCACATGTATACACACAAAAAATATTTTATG [CACACA_site475],7.68
23,AAATACATAACTTAAAATTTGTTCATATCTATACAT [TGCATGCA_negctrl_site249],6.94

row,Sequence,gcPBM binding intensity (ln)
1,CATGAGGTATAAAAGGTGCAAATTAATGAGAACATT,11.1
2,ATCATTCCACTTTTCACACATATCTCTATTTCTATC [CACACA_site4723],7.37
3,TTTATATTTATCCAAAGTACTTTTTAAAAACATACC [XGTACX_site4518],7.36
4,TTATTTTTATATTTCACACACATATACTTTTACATA [CACACA_site4097],7.28
5,TCTTTCCTTATTAAAACACACAAATACATTATTTAA [CACACA_site2147],7.13
6,ATTTTATATAATACATGTACAAAAGTTTAAATTTAT [XGTACX_site6196],7.13
7,TATATATATATATATGTGCACTGAAAGAATTATACA [GTGCAC_site9586],10.3
8,AGCATTTTTCATTTTGCACACATGTTTTATGTGTAT [CACACA_site3454],7.11
9,AATTTAATATAATGCACACATAAAAAAAAATTCAAA [CACACA_site2062],7.16
10,CCATAGATATTTTATACACACATATAATATATTAAT [CACACA_site373],7.17
11,GAAAATATTAAATGAAGTACAATATTTATGTTACTT [XGTACX_site8737],6.71
12,ATATATATGTATATAACATGCAACATTTAATAATAA [TGCATGCA_site1018],7.18
13,CAGGTGCACTATATTACACACGCTTCTTTTTTTTTA [CACACA_site2069],12.4
14,TATATATCAATATTTACACACATGCGCCCACATAAA [CACACA_site7185],7.57
15,ATACATTCAAAATATACACACATATATATATAATAT [CACACA_site950],7.13
16,TGAGAGAGAAACGTAGTGCATAAAATCAAATTTAGA [GTGCAC_site9737],7.82
17,TAACAAAACCTTATATGTACACACATATACATCACA [XGTACX_site6772],7.16
18,TTACTTAAATATAAGTGTCCTCAAAAAAAAAAAAAA [XGTACX_site460],6.94
19,TTTTACGTGAGTAATACACACATATAAGTTTATATA [CACACA_site4120],6.74
20,ATATATATATTTATATTTATATGTAAATATCAACGT [TGCATGCA_negctrl_site32],8.59
21,TTCTTTGTAGTATATTAACACACAACTGTTTATAAT [CACACA_site9305],7.27
22,ATTCTTTTTTTTTGGAAATGTATTTTTATGTTTTGT [TGCATGCA_negctrl_site426],6.73
23,CATAACATAAAATAGGTGCACAAAAATTGTAATTGA,11.2

row,Sequence,gcPBM binding intensity (ln)
1,TGAACATATTAAAATTGTACATATGCACAATATGTA [XGTACX_site6801],7.44
2,TATTTGATAAATTATACACACACAATATATATAAAA [CACACA_site8625],6.94
3,TTGACAGGAACGTTGGTGCACGTACTGTTTTTCTTT [GTGCAC_site9389],10.7
4,TGATAAAATATTAAATTATTTCTTTATTTAAAGATT [CACACA_negctrl_site370],6.67
5,TTAAAATGAAGAAGTGCACACATATATATATTTATA [CACACA_site8063],10.4
6,TAAAGATGAAATATCACACATATATAAATATATAAA [CACACA_site4580],6.69
7,ATTATATATATATTATGTACATATATTGAAGTGGAT [XGTACX_site5916],7.56
8,ATTTATTTATTTATATGTACATATATATATATATAT [XGTACX_site339],9.54
9,TGCATTTTACTTGTTACACACATATAAAATTAACCA [CACACA_site7387],7.11
10,TATATAATACGAATTTGTACATATTAAATAAATTAT [XGTACX_site93],6.84
11,ACCTTTAATATATACACACACATAAAAAAAATATAT [CACACA_site1843],7.83
12,ATTATACACGCGCGCACACACAACAAAAAAAAAAAA [CACACA_site7630],7.59
13,TATATTGCAAAAAGTACACACATAAATAAATACATA [CACACA_site6589],7.23
14,AAATAAAAATTAAAAAAATAGAAACGAATTGAATGC [TGCATGCA_negctrl_site365],7.2
15,TTAAGTAGTACATACACACACATATACAAAAAGAAA [CACACA_site3972],7.3
16,ATTATTTGATTAAAGGTGCAAGGATAATAATAAAAC,10.3
17,GAAATAAAAAGAAATGCATGTAATTTTTTTTTTTTT [TGCATGCA_site928],6.71
18,ATATATATATATATTGTGCACAAAAAAAAATAAGCA,9.29
19,GGACAAGAATAGTGCACATGCAATGTTATTTTTTAT [TGCATGCA_site450],10.9
20,TTATATGCATAAAAAGGTACACATATATAAATAAAT [XGTACX_site6894],7.12
21,TTTTTTTCTAATTATGCACACATATCAAAATATTCA [CACACA_site8886],10.3
22,TATATATATATATATACATGCATATTTTTTATTTTT [TGCATGCA_site464],9.67
23,TTCTCCTAATAGTTAGTGCACTACATAACTAAGAAA,10.8
